KCNQ2 block: blocks the rat KCNQ2 potassium channel; O88943; CHO-K1 KCNQ2, FluxOR thallium flux, 20 min; active compounds read low; B-score at 10 µM; actives 1.1% (n = 310,000);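 active means fluorescence ratio B-score at most minus 3 library SDs, with starting brightness B-score within 2 library SDs, cut at about -5.5 in these data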
Target sequence (O88943 whole entry, looked up): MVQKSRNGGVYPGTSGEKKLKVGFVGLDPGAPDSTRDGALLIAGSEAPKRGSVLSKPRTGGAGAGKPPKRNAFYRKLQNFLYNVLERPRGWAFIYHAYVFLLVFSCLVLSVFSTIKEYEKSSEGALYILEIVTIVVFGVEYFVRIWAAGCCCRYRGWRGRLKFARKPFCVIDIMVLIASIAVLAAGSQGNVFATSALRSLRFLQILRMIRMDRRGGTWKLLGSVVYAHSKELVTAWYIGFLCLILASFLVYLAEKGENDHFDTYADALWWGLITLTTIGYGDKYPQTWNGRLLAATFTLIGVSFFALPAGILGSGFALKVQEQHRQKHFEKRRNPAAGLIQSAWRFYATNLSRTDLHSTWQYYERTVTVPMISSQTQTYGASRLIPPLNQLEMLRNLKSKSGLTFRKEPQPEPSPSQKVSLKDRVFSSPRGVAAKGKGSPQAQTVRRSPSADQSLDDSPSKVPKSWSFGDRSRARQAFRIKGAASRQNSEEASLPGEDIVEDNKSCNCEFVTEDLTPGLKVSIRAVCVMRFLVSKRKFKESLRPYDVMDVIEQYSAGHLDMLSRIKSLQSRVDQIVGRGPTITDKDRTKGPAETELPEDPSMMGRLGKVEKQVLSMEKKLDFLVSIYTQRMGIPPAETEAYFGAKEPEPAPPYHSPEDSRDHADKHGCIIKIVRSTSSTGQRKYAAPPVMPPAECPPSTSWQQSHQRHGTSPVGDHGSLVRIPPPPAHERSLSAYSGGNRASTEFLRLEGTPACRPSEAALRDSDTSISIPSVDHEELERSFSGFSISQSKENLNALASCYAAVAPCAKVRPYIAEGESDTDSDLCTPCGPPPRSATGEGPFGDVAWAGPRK
KCNQ2 pot: potentiators of rat KCNQ2 potassium channel; CHO-K1 KCNQ2, FluxOR thallium flux fluorescence; active compounds read high; B-score at 10 µM; actives 0.54% (n = 310,000); AID 2239;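 active means fluorescence ratio B-score at least 3 SD of library B-scores, with initial fluorescence B-score within 3 of them, cut at about 5.3 in these data; same plate scores as AID 2156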;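 further: B-score of peak minus minimum over baseline fluorescence ratio after K+ and Tl+ stimulus; positive B-score means potentiation of KCNQ2 with more thallium influx and brighter signal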
KCNQ2 block conf: rat KCNQ2 channel inhibition, confirmatory screen | shares compounds with KCNQ2 block | KCNQ2-expressing cells, thallium flux; active compounds read low | activity change, negative = inhibition, % at 10 µM | actives 57% (n = 1,000) | AID 493025;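 further: 0% = vehicle wells and values are ratio percent relative to vehicle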
KCNQ1 spec: human KCNQ1 activity in KCNQ2 inhibitor specificity screen | KCNQ1-expressing cells, FluxOR thallium flux fluorescence; active compounds read low | actives 15% (n = 1,000) | shares compounds with KCNQ2 block | activity change, negative = inhibition, % at 10 µM | AID 493026;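 active means activity change at least 3 SD of negative controls below their mean in both duplicate wells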;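 further: CHO cells stably transfected with KCNQ1 and depolarized by potassium stimulus; peak minus minimum fluorescence over baseline after thallium addition; 0% = vehicle negative control and -100% = blank without thallium stimulus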
CHO Tl ctr: activity in parental CHO cells lacking KCNQ2. shares compounds with KCNQ2 block. thallium flux counter-screen; active compounds read low. activity change, % at 10 µM. actives 14% (n = 1,000). AID 493029;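 further: 0% = vehicle negative controls with stimulus buffer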
KCNQ2 patch conf: blocks rat KCNQ2 current in automated patch clamp | shares compounds with KCNQ2 block | KCNQ2-expressing cells | calls only at 10 µM | actives 49% (n = 550) | AID 588531
* marks the source's active call; other numbers are inactive results; i = inactive; . = no result shown; + = active, no number. Compounds with a hit are over-represented: about 1.6% of the library has one in this group of screens. Unless noted, how the calls were made is not given here.

SMILES | KCNQ2 block | KCNQ2 pot | KCNQ2 block conf | KCNQ1 spec | CHO Tl ctr | KCNQ2 patch conf
COCCN(C(=O)COC(=O)CCC(=O)c1cccs1)c1c(N)n(Cc2ccccc2)c(=O)[nH]c1=O | i | 1.2 | . | . | . | .
CCOc1ccccc1Oc1c(C)oc2cc(OC(=O)c3ccco3)ccc2c1=O | i | . | . | . | . | .
O=C(c1ccccc1Oc1ccc([N+](=O)[O-])cc1)N1CCOCC1 | i | 0.58 | . | . | . | .
CC(C)Cc1csc(NC(=O)c2ccccc2Cl)c1C(=O)O | i | . | . | . | . | .
CCn1c(COc2cccc3ccccc23)nnc1SCC(=O)OC1CCCCC1 | -8.6* | -8.6 | i | i | i | .
CCOC(=O)C1(CC2CCCCO2)CCN(Cc2nc(C(C)C)cs2)CC1 (configuration not stated) | i | 0.19 | . | . | . | .
O=C(Nc1cc(Cl)cc(Cl)c1)C(NCC1CCCO1)c1ccccc1 (configuration not stated) | -7.8* | -7.8 | i | i | i | .
CC1CCN(C(=S)NC(=O)c2ccccc2)CC1 | i | 0.9 | . | . | . | .
Cc1ccc(OCC(O)CNC2CCCC2)cc1C (configuration not stated) | i | 0.28 | . | . | . | .
COc1ccccc1N1C(=O)CC(Sc2ccccc2N)C1=O (configuration not stated) | i | 0.2 | . | . | . | .
COc1cccc(NC(=O)Nc2ccc(C(C)(C)C)cc2)c1 | -8.7* | -8.7 | i | i | i | .
CC1=CC(C)(C)N(C(=O)c2ccccc2)c2ccc(C)cc21 | i | . | . | . | . | .
CCCN(CCC)C(=O)c1cc(-c2ccc3c(c2)OCO3)nc2ccccc12 | -8.5* | -8.5 | -26%* | i | i | +
O=C(NC(=S)Nc1ccccn1)c1cc(-c2ccccc2)nc2ccccc12 | i | 1.7 | . | . | . | .
CCOC(=O)N1CCN(c2nc(-c3ccccc3)c3cc(C)ccc3n2)CC1 | i | . | . | . | . | .
COc1ccc(C(=O)C/C(=C\C(=O)c2ccc(C)cc2)c2ccccc2)cc1 | -7.7* | -7.7 | i | i | i | .
CC(=O)Nc1ccc(NC(=O)c2ccccc2N(C)S(=O)(=O)c2ccc(C)cc2)cc1 | i | 0.02 | . | . | . | .
COc1ccc(OCC(=O)N2CCN(c3nnc(-c4ccc(C)cc4)c4ccccc34)CC2)cc1 | i | . | . | . | . | .
COc1ccc(Cl)cc1C(=O)Nc1ccccc1N1CCCCC1 | -7.5* | -7.5 | -32%* | i | i | i
